Measured values taken from the supplement of paper PMC10849652.
About 7,900 targets were measured; listed, in parts, are those with a hit and a random draw of the rest. About 0.6% of all pairs of compound and target were hits. Unmarked numbers belong to inactive results.

Experiments:
Test in all cases: log2 fold change, soluble protein after heating vs DMSO (PISA); higher = thermal stabilisation; K562 cells, 10 uM, 30 min; active = over 0.2 and 3.5 SD of the protein, either way, in both replicates (recomputed)
saracatinib = compound: CN1CCN(CCOc2cc(OC3CCOCC3)c3c(Nc4c(Cl)ccc5c4OCO5)ncnc3c2)CC1 [saracatinib]
In short: (§1)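 K562 cells at 2×10^6 cells/mL were treated for 30 min with 10 μM compound, and aliquots were heated for 3 min over 48°C-58°C before pooling. Extraction used PBS with 0.5% NP-40 at 4°C, and soluble protein was the supernatant after 21,000xg for 90 min, measured by TMTpro 16plex LC-MS/MS with channel sums equalised. Thermal stability values, relative to control samples and from duplicates, are log2 fold changes.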

sotrastaurin = compound: CN1CCN(c2nc(C3=C(c4c[nH]c5ccccc45)C(=O)NC3=O)c3ccccc3n2)CC1 [sotrastaurin]
In short: as §1

alvocidib = compound: CN1CC[C@H](c2c(O)cc(O)c3c(=O)cc(-c4ccccc4Cl)oc23)[C@H](O)C1 [alvocidib]
In short: as §1

Tubastatin A = compound: CN1CCc2c(c3ccccc3n2Cc2ccc(C(=O)NO)cc2)C1 [Tubastatin A]
In short: as §1

[1] = compound: CNC(=O)C1=CC=CC=C1NC2=NC(=NC=C2Cl)NC3=C(C=C(C=C3)N4CCOCC4)OC
In short: as §1

defactinib = compound: CNC(=O)c1ccc(Nc2ncc(C(F)(F)F)c(NCc3nccnc3N(C)S(C)(=O)=O)n2)cc1 [defactinib]
In short: as §1

rucaparib = compound: CNCc1ccc(-c2[nH]c3cc(F)cc4c3c2CCNC4=O)cc1 [rucaparib]
In short: as §1

[2] = compound: CNc1nc(-c2ccc3c(N)n[nH]c3c2)cc(N2C[C@@H](C(=O)NC3CCCCC3)CC[C@H]2C)n1
In short: as §1

encorafenib = compound: COC(=O)N[C@@H](C)CNc1nccc(-c2cn(C(C)C)nc2-c2cc(Cl)cc(NS(C)(=O)=O)c2F)n1 [encorafenib]
In short: as §1

[3] = compound: COC(=O)[C@H](CCSC)NC(=O)C1=C(C=C(C=C1)NC[C@H](CS)N)C2=CC=CC=C2
In short: as §1

Chain of UniProt P54578 (P54578 whole entry, looked up): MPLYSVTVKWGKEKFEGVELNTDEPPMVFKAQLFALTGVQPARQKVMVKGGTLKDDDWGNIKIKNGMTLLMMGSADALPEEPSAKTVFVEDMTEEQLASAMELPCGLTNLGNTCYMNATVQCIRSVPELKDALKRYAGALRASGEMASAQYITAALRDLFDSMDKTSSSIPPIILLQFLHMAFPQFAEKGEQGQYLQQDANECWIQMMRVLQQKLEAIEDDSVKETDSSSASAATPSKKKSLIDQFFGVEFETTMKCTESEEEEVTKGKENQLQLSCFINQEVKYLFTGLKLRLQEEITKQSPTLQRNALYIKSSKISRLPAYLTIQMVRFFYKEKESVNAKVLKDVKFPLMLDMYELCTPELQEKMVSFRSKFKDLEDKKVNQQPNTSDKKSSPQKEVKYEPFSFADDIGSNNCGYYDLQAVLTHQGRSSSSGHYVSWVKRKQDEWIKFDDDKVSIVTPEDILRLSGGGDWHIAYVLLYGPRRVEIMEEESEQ
Chain of UniProt Q96DX7 (Q96DX7 whole entry, looked up): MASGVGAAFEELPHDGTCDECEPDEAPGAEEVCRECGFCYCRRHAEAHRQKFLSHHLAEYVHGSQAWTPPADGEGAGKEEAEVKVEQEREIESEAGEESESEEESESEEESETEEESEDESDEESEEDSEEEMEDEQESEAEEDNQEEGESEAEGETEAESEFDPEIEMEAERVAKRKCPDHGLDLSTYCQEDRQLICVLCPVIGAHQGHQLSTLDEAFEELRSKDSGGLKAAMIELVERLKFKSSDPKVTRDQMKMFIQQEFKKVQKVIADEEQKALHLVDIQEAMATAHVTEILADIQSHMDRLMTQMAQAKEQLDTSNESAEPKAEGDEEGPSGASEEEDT
Chain of UniProt Q99986 (Q99986 whole entry, looked up): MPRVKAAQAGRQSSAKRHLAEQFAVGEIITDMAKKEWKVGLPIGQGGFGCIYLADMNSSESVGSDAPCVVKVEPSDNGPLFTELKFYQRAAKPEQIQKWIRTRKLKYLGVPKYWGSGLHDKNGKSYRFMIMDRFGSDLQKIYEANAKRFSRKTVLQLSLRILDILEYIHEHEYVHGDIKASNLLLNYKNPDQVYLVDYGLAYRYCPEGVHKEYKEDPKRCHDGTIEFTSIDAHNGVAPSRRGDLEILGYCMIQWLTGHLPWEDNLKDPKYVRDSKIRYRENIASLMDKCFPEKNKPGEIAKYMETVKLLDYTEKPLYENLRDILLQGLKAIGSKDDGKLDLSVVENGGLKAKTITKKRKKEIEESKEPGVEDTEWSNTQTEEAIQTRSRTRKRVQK
Chain of UniProt Q15642 (Q15642 whole entry, looked up): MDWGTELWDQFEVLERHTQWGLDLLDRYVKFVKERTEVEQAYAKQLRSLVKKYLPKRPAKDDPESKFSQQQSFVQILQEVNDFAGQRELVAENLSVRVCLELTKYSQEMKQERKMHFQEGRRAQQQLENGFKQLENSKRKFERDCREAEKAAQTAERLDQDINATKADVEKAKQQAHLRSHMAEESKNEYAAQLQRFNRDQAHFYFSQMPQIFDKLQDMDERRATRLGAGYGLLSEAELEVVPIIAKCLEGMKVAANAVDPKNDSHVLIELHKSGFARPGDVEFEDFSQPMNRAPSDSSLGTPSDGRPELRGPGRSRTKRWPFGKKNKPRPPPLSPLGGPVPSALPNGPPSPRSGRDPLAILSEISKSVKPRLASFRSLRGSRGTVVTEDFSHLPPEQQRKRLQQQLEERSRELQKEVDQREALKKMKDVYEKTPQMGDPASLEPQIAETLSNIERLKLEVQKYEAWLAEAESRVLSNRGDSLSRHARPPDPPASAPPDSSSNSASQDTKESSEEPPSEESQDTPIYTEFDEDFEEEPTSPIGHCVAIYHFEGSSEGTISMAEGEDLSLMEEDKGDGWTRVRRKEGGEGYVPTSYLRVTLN
Chain of UniProt Q9UGM6 (Q9UGM6 whole entry, looked up): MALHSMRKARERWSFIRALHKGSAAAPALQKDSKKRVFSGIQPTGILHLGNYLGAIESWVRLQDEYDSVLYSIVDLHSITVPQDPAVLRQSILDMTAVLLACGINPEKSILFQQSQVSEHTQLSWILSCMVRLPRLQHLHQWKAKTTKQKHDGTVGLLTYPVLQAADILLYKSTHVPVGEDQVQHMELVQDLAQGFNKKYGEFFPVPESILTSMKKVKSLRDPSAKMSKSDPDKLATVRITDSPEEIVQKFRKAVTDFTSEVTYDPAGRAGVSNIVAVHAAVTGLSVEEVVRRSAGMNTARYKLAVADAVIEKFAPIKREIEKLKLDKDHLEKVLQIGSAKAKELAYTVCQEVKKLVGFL
Chain of UniProt Q6BDS2 (Q6BDS2 whole entry, looked up): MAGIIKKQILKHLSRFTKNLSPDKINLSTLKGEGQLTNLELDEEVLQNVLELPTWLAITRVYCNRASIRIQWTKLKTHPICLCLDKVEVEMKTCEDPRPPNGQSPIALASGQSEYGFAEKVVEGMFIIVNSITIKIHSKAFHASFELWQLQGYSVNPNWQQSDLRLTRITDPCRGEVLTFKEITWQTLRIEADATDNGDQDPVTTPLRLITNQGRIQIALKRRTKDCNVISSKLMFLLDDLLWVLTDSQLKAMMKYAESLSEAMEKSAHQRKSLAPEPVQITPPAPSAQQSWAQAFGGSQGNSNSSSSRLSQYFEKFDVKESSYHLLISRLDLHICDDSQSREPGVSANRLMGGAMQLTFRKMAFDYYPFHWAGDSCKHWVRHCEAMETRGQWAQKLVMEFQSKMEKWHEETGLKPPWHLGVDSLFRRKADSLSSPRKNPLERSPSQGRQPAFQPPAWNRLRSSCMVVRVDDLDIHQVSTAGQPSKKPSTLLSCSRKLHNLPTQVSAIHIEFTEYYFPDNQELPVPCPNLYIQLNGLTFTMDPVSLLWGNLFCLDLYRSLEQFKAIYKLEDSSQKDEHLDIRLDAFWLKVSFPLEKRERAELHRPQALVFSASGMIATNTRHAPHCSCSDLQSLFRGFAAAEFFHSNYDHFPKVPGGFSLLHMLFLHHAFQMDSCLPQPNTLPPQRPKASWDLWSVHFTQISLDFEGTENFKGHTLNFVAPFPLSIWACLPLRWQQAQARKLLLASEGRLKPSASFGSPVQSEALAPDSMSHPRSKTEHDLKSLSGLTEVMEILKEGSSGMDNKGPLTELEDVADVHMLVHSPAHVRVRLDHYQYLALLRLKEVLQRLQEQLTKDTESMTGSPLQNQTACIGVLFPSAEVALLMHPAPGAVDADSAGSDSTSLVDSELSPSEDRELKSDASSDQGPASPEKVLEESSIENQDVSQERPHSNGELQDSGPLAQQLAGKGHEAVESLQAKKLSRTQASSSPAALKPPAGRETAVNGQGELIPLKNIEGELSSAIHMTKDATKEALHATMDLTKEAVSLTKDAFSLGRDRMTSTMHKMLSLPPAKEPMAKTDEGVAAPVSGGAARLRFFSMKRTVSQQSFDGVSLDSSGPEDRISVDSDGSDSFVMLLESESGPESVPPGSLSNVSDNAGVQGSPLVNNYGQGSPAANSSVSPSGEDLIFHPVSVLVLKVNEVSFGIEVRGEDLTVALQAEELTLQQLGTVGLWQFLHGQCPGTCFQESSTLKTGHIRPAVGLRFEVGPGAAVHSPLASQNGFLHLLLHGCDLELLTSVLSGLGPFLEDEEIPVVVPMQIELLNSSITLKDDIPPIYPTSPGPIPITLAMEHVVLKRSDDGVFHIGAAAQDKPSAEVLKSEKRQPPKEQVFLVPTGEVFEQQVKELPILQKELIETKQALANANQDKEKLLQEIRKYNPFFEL
Chain of UniProt P61960 (P61960 whole entry, looked up): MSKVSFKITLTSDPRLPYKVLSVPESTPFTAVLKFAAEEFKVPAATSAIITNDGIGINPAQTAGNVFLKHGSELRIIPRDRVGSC
Chain of UniProt Q9BVJ6 (Q9BVJ6 whole entry, looked up): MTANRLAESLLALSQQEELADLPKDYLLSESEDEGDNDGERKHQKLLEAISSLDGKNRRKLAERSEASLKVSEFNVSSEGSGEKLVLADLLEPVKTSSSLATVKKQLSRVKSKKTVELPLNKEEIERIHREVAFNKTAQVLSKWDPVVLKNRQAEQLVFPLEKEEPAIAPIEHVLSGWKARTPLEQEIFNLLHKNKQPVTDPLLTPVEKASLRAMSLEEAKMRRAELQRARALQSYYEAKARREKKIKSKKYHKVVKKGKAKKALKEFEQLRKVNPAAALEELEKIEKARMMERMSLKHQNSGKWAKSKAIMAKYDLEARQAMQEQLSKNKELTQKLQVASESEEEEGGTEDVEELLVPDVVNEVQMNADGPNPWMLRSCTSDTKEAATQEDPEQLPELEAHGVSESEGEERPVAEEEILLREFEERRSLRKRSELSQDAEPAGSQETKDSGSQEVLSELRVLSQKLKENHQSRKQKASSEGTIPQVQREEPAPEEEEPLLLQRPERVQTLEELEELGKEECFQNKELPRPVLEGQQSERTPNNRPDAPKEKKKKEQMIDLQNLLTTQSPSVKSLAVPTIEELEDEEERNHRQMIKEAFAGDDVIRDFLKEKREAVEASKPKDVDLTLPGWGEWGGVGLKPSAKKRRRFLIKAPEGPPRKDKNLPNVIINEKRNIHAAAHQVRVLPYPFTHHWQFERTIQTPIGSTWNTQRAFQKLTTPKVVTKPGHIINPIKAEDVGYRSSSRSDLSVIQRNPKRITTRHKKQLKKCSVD
Chain of UniProt Q8NDZ6 (Q8NDZ6 whole entry, looked up): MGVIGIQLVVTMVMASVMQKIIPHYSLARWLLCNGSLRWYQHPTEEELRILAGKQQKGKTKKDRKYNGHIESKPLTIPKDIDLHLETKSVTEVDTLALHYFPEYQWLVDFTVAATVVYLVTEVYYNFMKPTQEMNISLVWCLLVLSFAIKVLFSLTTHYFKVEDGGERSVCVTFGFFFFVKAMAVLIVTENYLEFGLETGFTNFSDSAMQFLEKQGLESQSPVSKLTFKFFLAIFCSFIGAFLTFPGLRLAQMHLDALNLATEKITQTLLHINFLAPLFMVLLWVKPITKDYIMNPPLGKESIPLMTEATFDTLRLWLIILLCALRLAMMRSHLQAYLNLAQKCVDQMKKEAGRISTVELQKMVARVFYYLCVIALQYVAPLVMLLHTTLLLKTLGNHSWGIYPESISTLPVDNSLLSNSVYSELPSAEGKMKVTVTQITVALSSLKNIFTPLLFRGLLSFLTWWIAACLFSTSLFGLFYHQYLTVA

| Target | log2 fold change (saracatinib) | log2 fold change (sotrastaurin) | log2 fold change (alvocidib) | log2 fold change (Tubastatin A) | log2 fold change [1] | log2 fold change (defactinib) | log2 fold change (rucaparib) | log2 fold change [2] | log2 fold change (encorafenib) | log2 fold change [3] |
| --- | --- | --- | --- | --- | --- | --- | --- | --- | --- | --- |
| VRK1 (UniProt Q99986) | -0.057 | 0.152 | 0.285 | 0.07 | 0.05 | -0.041 | 0.048 | 0.108 | 0.043 | -0.04 |
| VPS11 (UniProt Q9H270) | -0.003 | -0.08 | -0.061 | 0.004 | -0.018 | -0.066 | 0.082 | -0.021 | 0.023 | -0.01 |
| VRK2 (UniProt Q86Y07) | -0.036 | 0.075 | 0.4 (active) | 0.014 | -0.102 | 0.106 | -0.039 | -0.017 | -0.001 | -0.092 |
| USP24 (UniProt Q9UPU5) | 0.033 | 0.092 | -0.061 | -0.143 | 0.034 | -0.079 | -0.03 | 0.278 | 0.048 | -0.034 |
| UTP14A (UniProt Q9BVJ6) | -0.023 | -0.017 | 0.077 | 0.163 | 0.024 | 0.055 | 0.15 | 0.066 | 0.124 | 0.021 |
| USP9X (UniProt Q93008) | -0.006 | -0.073 | -0.056 | -0.014 | -0.022 | -0.03 | 0.032 | -0.003 | 0.082 | -0.009 |
| UHRF1BP1 (UniProt Q6BDS2) | 0.011 | 0.049 | -0.043 | 0.016 | -0.013 | -0.064 | -0.007 | 0.048 | -0.012 | 0.017 |
| VPS35L (UniProt Q7Z3J2) | 0.013 | -0.141 | 0.17 | -0.015 | -0.016 | -0.081 | 0.018 | 0.045 | -0.001 | -0.037 |
| VPS72 isoform 2 (UniProt Q15906) | -0.094 | 0.004 | 0.042 | -0.011 | -0.021 | -0.016 | 0.28 | -0.082 | -0.053 | -0.019 |
| TPP1 (UniProt O14773) | -0.008 | -0.005 | -0.005 | 0.005 | 0.007 | 0.049 | -0.013 | -0.013 | 0.018 | 0.011 |
| UBLCP1 (UniProt Q8WVY7) | 0.036 | -0.032 | 0.024 | 0.147 | 0.027 | -0.016 | -0.068 | -0.038 | 0.088 | -0.034 |
| USP48 isoform 8 (UniProt Q86UV5) | -0.037 | -0.403 | -0.358 | 0.197 | 0.016 | -0.462 | -0.085 | -0.044 | 0.065 | -0.081 |
| USP14 (UniProt P54578) | -0.007 | -0.013 | -0.047 | 0.033 | 0.012 | -0.064 | -0.025 | -0.01 | 0.044 | -0.021 |
| WDR61 (UniProt Q9GZS3) | -0.011 | 0.064 | -0.051 | -0.011 | -0.005 | -0.012 | -0.012 | -0.007 | -0.028 | 0.031 |
| TNFAIP8 isoform 4 (UniProt O95379) | 0.009 | -0.125 | -0.072 | 0.083 | -0.046 | -0.033 | -0.04 | -0.064 | -0.016 | -0.015 |
| TRIP10 isoform 2 (UniProt Q15642) | 0.021 | 0.151 | 0 | 0.051 | -0.258 | -0.196 | 0.071 | -0.081 | -0.147 | -0.246 |
| TRIM44 (UniProt Q96DX7) | 0.035 | -0.076 | -0.008 | 0.116 | -0.01 | -0.053 | -0.092 | -0.026 | 0.032 | 0.025 |
| UFM1 isoform 2 (UniProt P61960) | 0 | 0.044 | -0.037 | -0.158 | 0.022 | -0.065 | -0.114 | -0.024 | 0.01 | -0.082 |
| USO1 isoform 2 (UniProt O60763) | 0.076 | -0.028 | -0.012 | -0.026 | 0.029 | -0.034 | -0.019 | 0.03 | 0.022 | -0.003 |
| USP34 (UniProt Q70CQ2) | 0.006 | -0.102 | -0.274 | 0.069 | -0.049 | -0.164 | -0.055 | -0.015 | 0.08 | 0.002 |
| XIAP (UniProt P98170) | -0.149 | -0.119 | -0.108 | 0.002 | -0.033 | -0.12 | 0.107 | -0.075 | 0.081 | 0.033 |
| TXNL1 (UniProt O43396) | -0.008 | -0.068 | -0.1 | 0.215 | 0.034 | -0.085 | 0.019 | 0.024 | 0.062 | -0.045 |
| TMEM164 (UniProt Q5U3C3) | -0.13 | 0.197 | 0.025 | 0.012 | 0.033 | 0.06 | -0.233 | 0.061 | 0.211 | -0.003 |
| UBC (UniProt P0CG48) | -0.106 | 0.042 | -0.049 | 0.252 | 0.002 | 0.031 | 0.053 | 0.017 | -0.124 | 0.005 |
| TMEM161B (UniProt Q8NDZ6) | 0.048 | 0.037 | -0.037 | -0.007 | -0.043 | -0.061 | 0.013 | -0.049 | -0.023 | -0.05 |
| TNFRSF10A (UniProt O00220) | -0.038 | -0.012 | 0.02 | 0.04 | -0.052 | 0.039 | 0.017 | 0.02 | 0.031 | 0.056 |
| WDR47 (UniProt O94967) | -0.019 | -0.008 | -0.002 | 0.039 | 0.035 | 0.052 | -0.071 | -0.041 | 0.045 | -0.087 |
| WARS2 (UniProt Q9UGM6) | -0.037 | 0.014 | -0.08 | -0.04 | 0.018 | -0.065 | 0.04 | 0.006 | -0.011 | -0.057 |
| TRMT10A (UniProt Q8TBZ6) | -0.028 | -0.024 | -0.12 | -0.038 | 0.054 | -0.06 | 0.016 | 0.032 | 0.026 | 0.036 |
